According to PubChem BioAssay AID1347055 (National Center for Advancing Translational Sciences (NCATS), 2019):
Several values for one entry are separate records, joined by “and”; a condition that tells them apart may be missing. Equal entries are not always repeated. Among all 54,000 compounds or so, about 120 (0.22%) were called active. Not shown: some 8% with an inconclusive outcome. Calls follow the shape of the dose curve; as a rule, active = well fitted inhibition curve with a large enough effect; inconclusive = small, poorly fitted or top-dose-only effect, or effect the other way; inactive = flat fitted curve, though single readings scatter. Shown is part of a subset that was picked to be rich in actives. Where a structure was tested more than once in an assay, its records may differ in their call.

Each molecule was assayed against Fumarate hydratase, mitochondrial (Homo sapiens) (UniProt P07954) (assay: Identification of activators of human fumarate hydratase by quantitative high-throughput screening). Conditions: FH coupled MDH/diaphorase resazurin fluorescence, 15 min; series mostly up to 79.9 µM; activity change, negative = inhibition: at the top concentration.
Description: Fumarate hydratase (FH) is a metabolic enzyme that is part of the Krebs-cycle, and reversibly catalyzes the hydration of fumarate to malate. Mutations of the FH gene have been associated with fumarate hydratase deficiency (FHD), hereditary leiomyomatosis, renal cell cancer (HLRCC), and other diseases. Currently there are no high-quality small molecule probes for studying human fumarate hydratase. To address this, we developed a quantitative high throughput screening (qHTS) FH assay and screened a total of 57,037 compounds in dose-response. While no inhibitors of FH were confirmed, a series of phenyl-pyrrolo-pyrimidine-diones (12 compounds) were identified as activators of human fumarate hydratase. […] The binding of two compounds from the series to human fumarate hydratase was confirmed by microscale thermophoresis. The low hit rate in this screening campaign confirmed that FH is a "tough target" to modulate, and the small molecule activators of human fumarate hydratase reported here may serve as a starting point for further optimization and development into cellular probes of human FH and potential drug candidates.
For primary high-throughput screen, 3 ul of FH solution (containing 13.33nM human fumarate hydratase, 13.33IU/ml malic dehydrogenase, 0.2mM NAD, 0.067mg/ml diaphorase and 0.067mM resazurin in the assay buffer (50 mM Tris pH 8.0, 5 mM MgCl2, 0.01% Brij 3) was dispensed into each well in a black solid bottom 1536-well assay plate (Greiner Bio-One) using a BioRAPTR FRD dispenser (Beckman Coulter, Brea, CA). A 1536-well pintool dispenser outfitted with 20 nl pins (Wako Automation, San Diego, CA) was used to transfer 20 nL of DMSO-solubilized compound (Cherrypick plates) to each 1536-well assay plate. Each compound was screened at five concentrations: 15 nM, 151 nM, 1.5 uM, 15.4 uM, 76.9 uM. Following compound transfer, plates were incubated in room temperature for 10 minutes. 1 uL of substrate solution containing fumaric acid (160 uM) was dispensed via BioRAPTR FRD to initiate the reaction. Plates were immediately transferred to a ViewLux microplate imager (PerkinElmer, Waltham, MA), and any resulting resorufin fluorescence was measured (exitation/emission, 525/598 nm) at 0 and 15 minutes. The exposure time is 1 second. Fluorescence from each well was normalized using enzyme-free and DMSO-treated control wells on each plate, and changes in fluorescence (delta RFU) were calculated using the difference in fluorescent signal for each well at 15 minutes versus 0 minutes.
% is scaled to controls: 0 for no effect and ±100 for the full control effect; potency is read from the fitted curve at half-maximal effect.
Also: the screen sought activators but most active calls are inhibition curves; nearly all actives have a fitted effect of over 45% in size.

Fumarate hydratase, mitochondrial (Homo sapiens), sequence (P07954 whole entry, looked up): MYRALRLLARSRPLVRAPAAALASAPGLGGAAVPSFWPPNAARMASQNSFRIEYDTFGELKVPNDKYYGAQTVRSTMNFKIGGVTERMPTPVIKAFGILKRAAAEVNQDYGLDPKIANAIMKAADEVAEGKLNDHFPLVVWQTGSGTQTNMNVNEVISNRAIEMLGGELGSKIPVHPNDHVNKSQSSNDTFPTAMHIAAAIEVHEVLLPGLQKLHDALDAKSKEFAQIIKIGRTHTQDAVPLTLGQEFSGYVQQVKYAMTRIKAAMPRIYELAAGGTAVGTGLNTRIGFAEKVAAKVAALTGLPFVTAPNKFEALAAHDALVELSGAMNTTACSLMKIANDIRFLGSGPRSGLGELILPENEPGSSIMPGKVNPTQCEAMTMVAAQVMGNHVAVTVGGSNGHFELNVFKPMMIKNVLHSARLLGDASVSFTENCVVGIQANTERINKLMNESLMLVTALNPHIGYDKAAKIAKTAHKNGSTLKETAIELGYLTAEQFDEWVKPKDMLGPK

Activity change, negative = inhibition, inactive:
CC(=O)N1CCc2cc(S(=O)(=O)NC(Cc3ccccc3)C(=O)NCc3ccc(C)cc3)ccc21 (stereo not drawn) 10.6%
COCCNS(=O)(=O)c1cc(-c2nn3c(C)nnc3c3ccccc23)ccc1C -5.96%
C=CC(C)(O)CO[C@@H]1O[C@H](CO)[C@@H](O)[C@H](O)[C@H]1O (stereo partly drawn) 22.8%
C#C[C@]1(O)CC[C@H]2[C@@H]3CCC4=C/C(=N/O)CC[C@@H]4[C@H]3CC[C@@]21CC 5.71%
COc1ccc(C)cc1NC(=O)COCc1cc(-c2cccs2)on1 -26.2%
CCOC(=O)CNc1nc2ccccc2n2c(C)nnc12 -4.82%
CCOc1ccc(S(=O)(=O)N2CCCCCC2)c2ccccc12 -12.1%
CC1(C)C(=O)N2c3ccccc3C(O)(CC(C(=O)O)n3cnc4ccccc4c3=O)C2N1O (stereo not drawn) 4.36% [at 53.3 µM]
Cc1cc2c(cc1S(=O)(=O)CCC(=O)NCc1ccccc1)OCC(=O)N2 -2.14%
Cc1ccc(S(=O)(=O)NCc2nc3nc(C)cc(C)n3n2)cc1 -12.1%
Cc1cc(C)c(NC(=O)c2cc3sc(Cl)cc3n2C)c(C)c1 -0.541%
C[C@H]1CC[C@@H]2N(C1)C[C@@H]1[C@H]([C@@H](O)[C@H](O)[C@]3(O)[C@H]1C[C@@]14OC5(O)[C@@H](C[C@@H](O)[C@@H]31)[C@]4(C)CC[C@@H]5O)[C@]2(C)O 4.66% [at 53.3 µM]
CC(C)C1=CC2C(CC[C@]2(C)O)[C@](C)(O)CC1 (stereo partly drawn) -0.171%
C/C=C(\C)C(=O)OC1C=C(C)CC(OC(=O)c2ccc(O)cc2)C2C1(C)CCC2(O)C(C)C (stereo not drawn) -1.59% [at 53.3 µM]
COc1ccc(-c2cn3c(n2)sc2cc(C(=O)Nc4ccccc4F)ccc23)cc1 -11.3%
Nc1nc2c(ncn2[C@@H]2O[C@@H]3COP(=O)(O)O[C@H]3[C@H]2O)c(=O)[nH]1 -2.31%
NC(=O)c1cnc(NCCc2ccc(O)c(Cl)c2)nc1NCc1ccccc1 -22.4%
CCc1ccc(CN(Cc2ccco2)C(=O)c2ccccc2Cl)cc1 -25.2%
CCCN(C(=O)Cn1ncc2c([nH]c3ccc(C)cc32)c1=O)c1ccccc1C -18%
Cc1ccc(S(=O)(=O)N2CCC(C(=O)Nc3cc(C)ccc3C)CC2)cc1 -35.1%
CCOc1cc(C(=O)NCCc2csc3nc(-c4ccc(C)cc4)nn23)cc(OCC)c1OCC -0.27%
CCOc1ccccc1NC(=O)Cn1c2ncccc2c(=O)n1-c1ccc(C)c(C)c1 -3.35%
O=C(C1CCCN(S(=O)(=O)c2cccc3nonc23)C1)N1CCN(c2ccccc2F)CC1 (stereo not drawn) -8.31%
COc1ccccc1CNc1nc2ccc(Cl)cc2n2cnnc12 -12.9%
C[C@H]1CC[C@@]2(OC1)O[C@H]1CC3C4CC[C@H]5C[C@@H](O)CC[C@]5(C)C4CC(=O)[C@]3(C)[C@H]1[C@@H]2C (stereo partly drawn) -3.6% [at 53.3 µM]
COc1cc(OC)c(NC(=O)c2ccc(Cc3cc4c(cc3C)C(C)(C)CCC4(C)C)o2)c(OC)c1 -27.2%
CC1(C)C[C@H]2C3=CCC4[C@@]5(C)CC[C@H](O[C@H]6O[C@H](C(=O)O)[C@@H](O)[C@H](O)[C@H]6O[C@H]6O[C@H](CO)[C@@H](O)[C@H](O)[C@H]6O[C@@H]6O[C@H](CO)[C@@H](O)[C@H](O)[C@H]6O)[C@](C)(CO)C5CC[C@@]4(C)[C@]3(C)CC[C@@]2(C)[C@H](O[C@@H]2OC[C@H](O)[C@H](OC3O[C@H](CO)[C@@H](O)[C@H](O)[C@H]3O)[C@H]2O)[C@@H]1O (stereo partly drawn) 17.6% [at 13.5 µM]
CCOC(=O)c1[nH]c(C)c(CCC(=O)NCc2ccccc2C)c1C -3.89%
COC(=O)[C@]12CCC(C)(C)C[C@@H]1[C@@H]1C(=O)C=C3[C@]4(C)C=C(C#N)C(=O)C(C)(C)[C@@H]4CC[C@@]3(C)[C@]1(C)CC2 -10.3%
CCOCCCNC(=O)c1cn(CC(C)C)c(=O)c2c1c1ccccc1n2C -9.65%
COC(=O)C1=CO[C@@H](O[C@@H]2O[C@H](CO)[C@@H](O)[C@H](O)[C@H]2O)[C@@H]2[C@@H](C(=O)O)CC[C@H]12 0.0483% [at 53.3 µM]
CC(C)CC(c1c(O)c(C=O)c(O)c(C=O)c1O)C1CCC(C)(O)C2CC(C(C)(C)O)CCC12C (stereo not drawn) -6.01% [at 53.3 µM]
CC1CCC2C(C(=O)O)=CC3C(O)C(C)(C)CC123 (stereo not drawn) 3.29%
COc1cccc(CNC(=O)c2ccc3c(Cl)c4c(nc3c2)CCCC4)c1 -9.91%
CC1C(=O)OCC2=CCN3CCC(OC(=O)C(C)(O)C1(C)O)C23 (stereo not drawn) 7.92% [at 53.3 µM]
C=C1CCC[C@]2(C)CC/C(=C(/CO)C(=O)OC)C[C@@H]12 -6.7%

Potency, active:
CCOc1ccccc1CNC(=O)Nc1cn(CC(C)C)c(=O)c2ccccc12 28.2 µM [activator]

Potency, inactive and 6.92 µM (active):
CNCC(O)c1ccc(O)c(O)c1 (stereo not drawn)
